Screen size: about 290,000 compounds; about 3,000 (1%) were called active. Rule as the data show it: active = inhibition mostly above about 36% (no sharp cut-off); inactive = mostly below about 34%. For the sample, actives were picked, then their nearest neighbours and some compounds at random.
Assay: NOD1 signaling inhibitors, primary screen, cell-based, luminescence, uHTS (AID 1578);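 also: HEK-293T reporter cells stimulated with the NOD1 agonist gamma-tri-DAP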
Conditions: NOD1-driven NF-kB luciferase reporter cells, at 4 µM, active compounds read high

inhibition, inactive:
Cc1ccc(COc2ccsc2C(=O)NNC(N)=S)cc1 -29.4%, C=C1CCC[C@]2(C)C[C@H]3OC(=O)C(CN[C@@H](C)c4ccccc4)[C@H]3CC12 (stereo partly drawn) -16.5%, COc1ccc(C2(c3ccc(OC)cc3)NC(=O)N(CC(=O)Nc3ccccc3C(F)(F)F)C2=O)cc1 -18.1%, COc1ccc(/C=C(\C#N)C(=O)NC(C)c2ccccc2)cc1O (stereo not drawn) -1.1%, O=C(CS(=O)(=O)c1ccccc1)NCc1ccc(Cl)cc1 -44.4%, COc1cc(/C=C/C(=O)OCC(=O)Nc2cc(C)c(C)cc2[N+](=O)[O-])ccc1O -8.4%, CCOC(=O)c1c(C)[nH]c(C2=NNC(=Nc3ccc(OCC)cc3)SC2)c1C -31.6%, O=C(CN(Cc1ccc(Br)cc1)S(=O)(=O)c1ccccc1)NCc1cccnc1 14.5%, CC(=O)c1cnc(Oc2cc(Cl)ccc2Cl)nc1C -14.2%, c1ccc(CCSc2ncnc3nc[nH]c23)cc1 -1.6%, O=C(Nc1cccc(-c2nnc(-c3ccccc3)o2)c1)C1CC1 2.9%, COc1ccc(Cl)cc1NC(=O)CN1C(=O)NC2(CCCC2)C1=O -8.5%, COc1ccc(CCNC(=O)C(=O)NCC2OCCN2C(=O)c2ccc(Cl)cc2)cc1OC (stereo not drawn) -3.4%, CCNC(=S)N1CCN(c2ccc([N+](=O)[O-])cc2)CC1 16%, CCN1/C(=C/c2ccc3ccccc3[n+]2CCCS(=O)(=O)[O-])C=Cc2cc(C)ccc21 -1.5%, c1ccc(CCn2nnnc2C(c2cccs2)N2CCN(Cc3ccc4c(c3)OCO4)CC2)cc1 (stereo not drawn) -12.4%, COc1ccc(C(=O)Nn2c(SCC(=O)c3ccccc3)nc3ccccc3c2=O)cc1 43.6%, CCOC(=O)c1c(-c2ccc(C)o2)csc1NC(=S)NC(=O)c1ccc(F)cc1 37.3%, C#CCSc1nnc(-c2c[nH]c3ccccc23)n1C -40.9%, Cc1cc(C)cc(NC(=S)NCc2cccnc2)c1 -23.4%, Cc1cc(NC(=O)c2cccnc2)ccc1NC(=O)c1ccco1 -65.2%, Oc1c(C=NCc2ccc(F)cc2)[nH]c2ccc(Br)c(Cl)c12 -16.1%, O=C(c1cc(-c2ccccc2Cl)nc2ccc(Br)cc12)N1CCN(c2ccccn2)CC1 -7.5%, CCSc1nc(N)nc(-c2cccs2)c1C#N -29%, COc1ccc(-c2csc(NC(=O)c3cccs3)c2C(=O)O)cc1OC -46.6%, COc1cccc(CN2CCN(C3CCOCC3)CC2CCO)c1 (stereo not drawn) 2.6%, O=C(COC(=O)c1cc([N+](=O)[O-])ccc1Cl)NC1CCCC1 1.2%, Cc1ccc(OCC(O)CN2C(=O)NC(C)(C)C2=O)c(C)c1 (stereo not drawn) -16.8%, O=C(CC(CC(=O)c1ccccc1)c1ccccc1)c1ccccc1 -4.1%, CCCn1c2ccccc2c2cnn(CC(=O)NC3CCCCC3)c(=O)c21 -26.9%, CSc1ccc(OC2CCCCC2NS(=O)(=O)c2ccccc2)cc1 (stereo not drawn) -17%, O=C(O)c1ccc(N2CCCCS2(=O)=O)cc1 -12.1%, Cc1ccc(-n2c(SCC(=O)Nc3ccc(C(=O)O)cc3)nnc2-c2ccncc2)cc1 -9.4%, COC(=O)c1cn(CCOc2ccccc2)c2ccccc12 -11.9%, CC1c2[nH]c3ccccc3c2C[C@H]2C(=O)N(CCO)CC(=O)N12 (stereo partly drawn) -2.7%, Cc1ccnc(NC(=O)c2cc(-n3cnnc3)ccc2Cl)c1 -27%, COC(=O)c1ccc(N2CCN(S(=O)(=O)c3ccccc3)CC2)c([N+](=O)[O-])c1 -18.3%, CCOC(=O)C1=C(N)Oc2cc(O)ccc2C1c1ccc(C)cc1 (stereo not drawn) -17.2%, CCOC(=O)CC1C(=O)NCCN1c1nc2ccc(C)cn2c(=O)c1/C=C1\SC(=S)N(CC(C)C)C1=O (stereo not drawn) 3.2%, O=C(Nc1cccnc1)Nc1ccccc1Cl -8.9%, CCOc1cccc(C(=O)Nc2ccc(S(=O)(=O)Nc3cc(C)on3)cc2)c1 -2%, Cc1ccc(NS(=O)(=O)c2cc3c4c(cccc4c2)C(=O)NC3=O)cc1 18.1%, Cc1cc(C(=O)COC(=O)CN(C)S(=O)(=O)c2ccc(Cl)cc2)c(C)n1CC1CCCO1 (stereo not drawn) -12.3%, O=C(O)c1cccc(NS(=O)(=O)c2cc(S(=O)(=O)c3ccc(Cl)cc3)ccc2Cl)c1 0.3%, COc1cccc(/C=C(/C#N)c2ccc(Cl)cc2)c1OCc1cccc(C(=O)O)c1 14.4%, CCOC(=O)CSc1nc2c(sc(=S)n2Cc2ccco2)c(=O)n1-c1ccccc1 16.8%, N#Cc1cccc(-n2c(-c3ccccc3)nnc2-c2ccccc2)c1C#N 11.5%, O=C(O)CSCC(=O)N1CCN(S(=O)(=O)c2ccccc2)CC1 -20.2%, c1ccc(-c2nc3cnccn3c2Nc2ccc3c(c2)OCCO3)cc1 -26.2%, O=C(O)c1ccc(Nc2nc3ccccc3nc2NS(=O)(=O)c2cccs2)cc1 -3.1%, O=S(=O)(Nc1nc2ccccc2[nH]1)c1ccc2ccccc2c1 56.9%, CCOC(=O)C(CCc1nnc(N)s1)C(=O)OCC -16.9%, OC(CNCCc1ccc(Cl)cc1)COc1cc(Cl)ccc1Cl (stereo not drawn) -10.1%, CCOc1cc(Cl)c(NC(=O)CC)cc1OCC -18.6%, O=C(N/N=C/c1ccc([N+](=O)[O-])o1)c1cc2c(ccc3ccccc32)o1 41.1%, COc1ccc(NC(=S)c2ccncc2)cc1 -9.9%, CC(=O)c1ccc(NC(=O)Nc2ccc3c(c2)nc(C)n3C)cc1 -18.8%, NC(=O)/C(=C\c1ccccc1)NC(=O)/C=C/c1ccccc1 -19%, COc1ccc(CNC(=O)C2CCCN(S(=O)(=O)c3ccc(Br)s3)C2)cc1 (stereo not drawn) -13.3%, COc1cc(OC)cc(-c2nnc(SCC(=O)Nc3cccc(C(=O)O)c3)s2)c1 -32.1%, CC(C)(C)c1cc(CN2CCC(O)CC2)cc(C(C)(C)C)c1O 36.7%, O=[N+]([O-])c1cccc(-c2nc(-c3ccccc3)c(-c3cccs3)[nH]2)c1 -1.1%, CC(=O)N/C(=C/c1ccccc1)C(=O)N1CCCCC1 -19.2%, O=C(NNc1cc(Cl)ccc1Cl)C1CCC1 -7.1%, COc1ccccc1N1CCN(c2ccc([N+](=O)[O-])cc2Cl)CC1 7.1%, COc1ccc2nc(N/C(N)=N/C(=S)Nc3ccccc3)nc(C)c2c1 29.9%, CCCCOC(=O)c1cccnc1 9.9%, Cc1c(C)c2ccc(OCC(=O)NC(Cc3ccc(Cl)cc3)C(=O)O)cc2oc1=O (stereo not drawn) -25%, Cc1ccc(CC2S/C(=N/c3ccccn3)NC2=O)cc1 (stereo not drawn) 17%, COc1ccc(C(=O)N(C)Cc2ccccc2)cc1Br -39.1%, COc1cc(=O)[nH]c(SCC(=O)Nc2ccc3ccccc3c2)n1 -28.4%, C=CCNC(=O)c1ccc2c(=O)n(CCCN3CCCC3=O)c(=S)[nH]c2c1 -17.5%, Cc1ccc(N2C(S)=C(C#N)C(=O)NC2c2ccco2)cc1 (stereo not drawn) -33.2%, CN1C=C/C(=C\c2cc[n+](C)c3ccccc23)c2ccccc21 20.8%

inhibition, active:
CCOc1ccc(OCc2cccc(C(=O)O)c2)cc1 97.5%, Cc1cc2c3c(c1)C(C)(c1ccccc1)CC(C)(C)N3C(=O)C21C(C#N)=C(N)OC2=C1C(=O)CC(C)(C)C2 (stereo not drawn) 77.1%, COC(=O)c1ccc(COc2ccc(/C=C/C(=O)c3ccc(OC)c(CSCC(=O)O)c3)cc2OC)cc1 49.5%, COc1ccc(-c2nc3cc(C)ccn3c2NCc2ccc3c(c2)OCO3)cc1 48.5%, COc1ccc(/C=C/c2n[nH]c(=O)c(C#N)c2C)cc1 84.3%, CC(C)c1nnc(NC(=O)c2ccc3c(c2)OCO3)s1 62.9%, N#C/C(=N\Nc1ccc(Cl)cc1)C(=O)c1ccsc1 75.6%, NC(=S)NN=C1c2cc(OCCN3CCOCC3)ccc2-c2ccc(OCCN3CCOCC3)cc21 42.8%, N#C/C(=C\c1ccc([N+](=O)[O-])o1)c1nc2ccccc2[nH]1 96.8%, O=C(CSCC(=O)Nc1ccccc1)N/N=C/c1c(O)ccc2ccccc12 86.4%, CCOC(=O)N1CCN(C(=O)c2ccc(CSc3ccc(Cl)cc3)cc2)CC1 62.9%, CCN(CC(=O)NC(C)(C)C)C(=O)COc1c(Cl)cc(Cl)c2ccc(C)nc12 49.3%, Nc1ccccc1C#CC(=O)c1ccccc1 58.4%, CN(C)c1ccc(NC(=O)c2cnsn2)cc1 65.7%, O=c1cc(C(F)(F)F)[nH]c2c(C(F)(F)F)cccc12 72.8%, Cc1cc2oc(=O)cc(Cn3ncc(Cl)c(Cl)c3=O)c2cc1Cl 56.2%, Cc1c(CCOC(=O)c2cc([N+](=O)[O-])cc([N+](=O)[O-])c2)sc[n+]1CC(=O)c1ccc(Br)cc1 49.3%, Cc1cc(OCCCCCn2ccnc2)cc(C)c1Cl 48%, O=C(Cc1ccc(F)cc1)OCN1C(=O)c2ccccc2C1=O 49.7%

— PubChem BioAssay AID1578 (Sanford-Burnham Center for Chemical Genomics, 2009)
